A structure can be active in one record and inactive in another. The source made the active and inactive calls. The calls were made as follows: active = hit-call score of the fitted dose curve at least 0.9, where 1 is the maximum; inactive = score below 0.9.
Experiments:
[1] = target: Bile acid receptor (Homo sapiens) (UniProt Q96RI1); assay: ATG_IR1_CIS: Attagene CIS-FACTORIAL HepG2 Assay for human Nuclear Receptor Subfamily 1 Group H Member 4 (NR1H4), IR1 submotif (AID 2282946); conditions: IR1 reporter transcription, actives raise or lower the signal
Bile acid receptor (Homo sapiens), sequence (Q96RI1 whole entry, looked up, the tested form may be a part): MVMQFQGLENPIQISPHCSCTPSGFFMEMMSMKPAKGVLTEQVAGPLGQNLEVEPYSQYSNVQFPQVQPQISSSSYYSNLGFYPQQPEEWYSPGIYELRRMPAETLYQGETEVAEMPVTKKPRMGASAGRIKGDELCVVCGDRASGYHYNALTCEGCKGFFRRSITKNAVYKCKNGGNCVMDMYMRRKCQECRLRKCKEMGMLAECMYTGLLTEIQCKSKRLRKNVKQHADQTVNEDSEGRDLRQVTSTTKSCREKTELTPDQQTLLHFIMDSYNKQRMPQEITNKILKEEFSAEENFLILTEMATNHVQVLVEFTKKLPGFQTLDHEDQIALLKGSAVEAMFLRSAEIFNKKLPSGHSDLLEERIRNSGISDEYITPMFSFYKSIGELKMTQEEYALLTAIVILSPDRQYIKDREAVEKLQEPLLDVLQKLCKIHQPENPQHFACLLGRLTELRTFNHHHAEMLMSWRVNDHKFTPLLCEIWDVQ
Outline: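 Cells (human HepG2) carry transiently transfected cis-promoter reporter transcription units. Compounds are incubated 24 h, total RNA is reverse-transcribed and amplified, and labelled fragments are resolved by capillary electrophoresis. Curves use DMSO as baseline.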

[2] = ATG_GRE_CIS: Attagene CIS-FACTORIAL HepG2 Assay for human Glucocorticoid Response Elements (GRE) (AID 2282947); conditions: HepG2 GRE cis-reporter, Attagene multiplex mRNA; actives raise or lower the signal
Outline: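 Transient MRTU transfection of human HepG2 liver cells; cis-regulated reporters report endogenous factors. 24 h dosing → RNA isolation → RT-PCR → 6-FAM primer extension → HpaI cut → CE fragment analysis. Bidirectional fit, DMSO negative control.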

[3] = ATG_ISRE_CIS: Attagene CIS-FACTORIAL HepG2 Assay for human Interferon Regulatory Factor 1 (IRF1) binding to an Interferon-Stimulated Response Element (ISRE) (AID 2282948); conditions: HepG2 ISRE cis-reporter (Attagene), mRNA transcription readout; actives raise or lower the signal
Outline: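 Transfected HepG2 (multiple reporter transcription units, cis elements) dosed 24 h. RNA → oligo(dT) RT → PCR → 6-FAM primer extension → HpaI → CE. DMSO = negative control/baseline.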

[4] = ATG_M_32_CIS: Attagene CIS-FACTORIAL HepG2 Assay for M32 Transcription Factor (Internal Marker) (AID 2282949); conditions: HepG2 Attagene cis-factorial M32 reporter, mRNA; actives raise or lower the signal;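 also: background control marker of the multiplexed CIS panel rather than a real target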
Outline: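 Fluorescent capillary electrophoresis peaks of HpaI-digested, FAM-labelled RT-PCR reporter products give the signal. Source: transiently transfected human liver HepG2 cells, 24 h after chemical dosing; bidirectional fitting against DMSO.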

[5] = ATG_M_06_CIS: Attagene CIS-FACTORIAL HepG2 Assay for M06 Transcription Factor (Internal Marker) (AID 2282950); conditions: HepG2 Attagene CIS-FACTORIAL M06 internal marker reporter; actives raise or lower the signal
Outline: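 Steps: transfect HepG2 with multiplexed cis-element reporter constructs; dose chemical 24 h; extract RNA with DNase treatment; reverse-transcribe, PCR-amplify, 6-FAM label, HpaI digest; separate fragments by capillary electrophoresis. Activity fitted both directions versus DMSO.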

[6] = target: Hypoxia-inducible factor 1-alpha (Homo sapiens) (UniProt Q16665); assay: ATG_HIF1a_CIS: Attagene CIS-FACTORIAL HepG2 Assay for human Hypoxia Inducible Factor 1 (HIF1A) (AID 2282951); conditions: HepG2 Attagene cis-factorial HIF1a reporter transcription; actives raise or lower the signal
Hypoxia-inducible factor 1-alpha (Homo sapiens), sequence (Q16665 whole entry, looked up): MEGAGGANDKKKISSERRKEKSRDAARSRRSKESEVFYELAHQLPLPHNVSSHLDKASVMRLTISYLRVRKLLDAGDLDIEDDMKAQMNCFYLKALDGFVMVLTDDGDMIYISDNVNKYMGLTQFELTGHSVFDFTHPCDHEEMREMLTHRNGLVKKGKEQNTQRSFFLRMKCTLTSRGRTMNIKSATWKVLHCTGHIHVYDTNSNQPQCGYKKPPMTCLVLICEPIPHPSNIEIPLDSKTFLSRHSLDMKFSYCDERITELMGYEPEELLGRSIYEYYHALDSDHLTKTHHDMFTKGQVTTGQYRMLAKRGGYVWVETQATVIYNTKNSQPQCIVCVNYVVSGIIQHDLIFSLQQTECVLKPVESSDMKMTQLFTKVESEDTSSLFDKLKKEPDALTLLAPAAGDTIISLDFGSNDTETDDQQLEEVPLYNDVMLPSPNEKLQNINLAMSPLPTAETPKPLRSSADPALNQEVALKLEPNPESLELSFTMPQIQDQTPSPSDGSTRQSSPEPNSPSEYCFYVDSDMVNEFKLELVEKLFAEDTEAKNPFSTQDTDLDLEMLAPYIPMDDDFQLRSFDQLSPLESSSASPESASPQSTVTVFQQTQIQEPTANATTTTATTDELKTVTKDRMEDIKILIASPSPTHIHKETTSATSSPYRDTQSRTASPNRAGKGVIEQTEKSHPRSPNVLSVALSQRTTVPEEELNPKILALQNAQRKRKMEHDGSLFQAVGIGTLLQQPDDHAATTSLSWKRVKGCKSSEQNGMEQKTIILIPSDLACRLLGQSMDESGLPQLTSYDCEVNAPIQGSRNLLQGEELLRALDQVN
Outline: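 HepG2 cells transiently transfected with multiple cis-regulated reporter transcription units measure endogenous transcription factor activity. After 24 h exposure, reporter mRNA is quantified by RT-PCR with 6-FAM labelling, HpaI digestion and capillary electrophoresis. Bidirectional fitting against DMSO.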

[7] = target: Hepatocyte nuclear factor 6 (Homo sapiens) (UniProt Q9UBC0); assay: ATG_HNF6_CIS: Attagene CIS-FACTORIAL HepG2 Assay for human Hepatocyte Nuclear Factor 6 (HNF6) (AID 2282952); conditions: HepG2 Attagene cis-factorial HNF6 reporter transcription; actives raise or lower the signal
Hepatocyte nuclear factor 6 (Homo sapiens), sequence (Q9UBC0 whole entry, looked up): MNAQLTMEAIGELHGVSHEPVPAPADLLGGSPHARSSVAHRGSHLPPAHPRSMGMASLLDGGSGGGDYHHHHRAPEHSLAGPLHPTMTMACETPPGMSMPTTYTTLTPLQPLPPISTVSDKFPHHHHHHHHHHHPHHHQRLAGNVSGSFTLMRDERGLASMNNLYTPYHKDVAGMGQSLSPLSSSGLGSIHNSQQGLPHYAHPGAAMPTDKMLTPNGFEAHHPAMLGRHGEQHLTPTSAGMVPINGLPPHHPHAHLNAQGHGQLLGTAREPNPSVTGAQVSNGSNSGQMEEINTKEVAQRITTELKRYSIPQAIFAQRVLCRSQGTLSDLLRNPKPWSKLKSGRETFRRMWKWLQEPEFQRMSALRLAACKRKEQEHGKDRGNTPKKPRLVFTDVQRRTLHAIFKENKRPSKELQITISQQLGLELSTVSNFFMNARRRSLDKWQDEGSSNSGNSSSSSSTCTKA
Outline: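 Cells are HepG2 carrying transiently transfected cis-promoter reporter units. Treatment lasts 24 h, after which reporter transcripts are reverse-transcribed, amplified, FAM-labelled and sized by capillary electrophoresis. DMSO serves as baseline.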

[8] = target: Heat shock factor protein 1 (Homo sapiens) (UniProt Q00613); assay: ATG_HSE_CIS: Attagene CIS-FACTORIAL HepG2 Assay for human Heat Shock Transcription Factor 1 (HSE) (AID 2282953); conditions: HepG2 HSE cis-reporter, Attagene RNA transcription; actives raise or lower the signal
Heat shock factor protein 1 (Homo sapiens), sequence (Q00613 whole entry, looked up, the tested form may be a part): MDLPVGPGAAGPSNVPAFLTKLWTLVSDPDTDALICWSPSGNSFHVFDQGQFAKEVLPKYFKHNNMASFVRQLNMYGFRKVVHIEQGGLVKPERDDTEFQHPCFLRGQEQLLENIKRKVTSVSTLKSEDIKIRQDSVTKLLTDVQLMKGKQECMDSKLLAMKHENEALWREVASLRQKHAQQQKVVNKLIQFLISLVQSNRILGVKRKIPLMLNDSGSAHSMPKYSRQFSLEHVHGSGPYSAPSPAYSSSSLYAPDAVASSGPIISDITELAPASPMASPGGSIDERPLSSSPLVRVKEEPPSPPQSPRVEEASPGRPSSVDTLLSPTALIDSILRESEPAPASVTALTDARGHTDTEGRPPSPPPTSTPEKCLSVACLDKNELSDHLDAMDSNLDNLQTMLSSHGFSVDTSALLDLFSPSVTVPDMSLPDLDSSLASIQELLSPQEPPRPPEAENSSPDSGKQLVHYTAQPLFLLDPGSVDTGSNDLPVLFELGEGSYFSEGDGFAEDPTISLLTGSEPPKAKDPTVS
Outline: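 Cells were transfected with cis-element-driven reporter constructs, dosed for 24 h, then total RNA was reverse-transcribed and reporter cDNA amplified, FAM-labelled and digested with HpaI. Fragments were resolved by capillary electrophoresis; gain or loss was fitted against DMSO.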

[9] = ATG_MRE_CIS: Attagene CIS-FACTORIAL HepG2 Assay for human Metal Responsive Element (MRE) (AID 2282954); conditions: HepG2 MRE cis-reporter transcription, Attagene multiplex; actives raise or lower the signal
Outline: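 Transient MRTU transfection of HepG2 (FuGene 6); 24 h dosing; total RNA → oligo(dT) RT, PCR, 6-FAM primer extension, HpaI cut, CE. Bidirectional fit vs DMSO.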

[10] = ATG_PBREM_CIS: Attagene CIS-FACTORIAL HepG2 Assay for human Phenobarbital-responsive Enhancer Module (PBREM) (AID 2282955); conditions: HepG2 PBREM cis-reporter, Attagene multiplexed transcription; actives raise or lower the signal
Outline: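 HepG2 cells transiently transfected with multiple cis-regulated reporter units measure endogenous transcription factor activity; 24 h compound exposure. Reporter mRNA quantified by RT-PCR, fluorescent labelling, HpaI digestion and capillary electrophoresis; bidirectional fit versus DMSO.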

[11] = target: Paired box protein Pax-6 (Homo sapiens) (UniProt P26367); assay: ATG_Pax6_CIS: Attagene CIS-FACTORIAL HepG2 Assay for human Paired Box 6 (PAX6) (AID 2282956); conditions: HepG2 CIS-FACTORIAL PAX6 reporter transcription, RNA readout; actives raise or lower the signal
Paired box protein Pax-6 (Homo sapiens), sequence (P26367 whole entry, looked up): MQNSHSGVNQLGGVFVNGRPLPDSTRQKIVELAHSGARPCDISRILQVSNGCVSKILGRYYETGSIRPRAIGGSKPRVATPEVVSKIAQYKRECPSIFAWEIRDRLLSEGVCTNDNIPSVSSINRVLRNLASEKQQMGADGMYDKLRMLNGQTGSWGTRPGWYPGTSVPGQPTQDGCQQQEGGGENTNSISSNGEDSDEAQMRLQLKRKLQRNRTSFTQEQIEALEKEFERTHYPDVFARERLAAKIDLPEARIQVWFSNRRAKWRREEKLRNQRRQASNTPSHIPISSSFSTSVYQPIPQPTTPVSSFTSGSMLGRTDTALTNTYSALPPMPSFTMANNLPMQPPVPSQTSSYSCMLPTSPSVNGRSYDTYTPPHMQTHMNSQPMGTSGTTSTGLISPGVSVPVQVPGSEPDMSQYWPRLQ
Outline: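 Transient MRTU transfection of HepG2 → compound exposure 24 h → TriZol RNA, oligo(dT) RT → PCR, 6-FAM primer extension, HpaI cut → capillary electrophoresis; activity fitted both directions against DMSO.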

[12] = ATG_PXRE_CIS: Attagene CIS-FACTORIAL HepG2 Assay for human Pregnane X Receptor Element (PXRE) (AID 2282957); conditions: HepG2 Attagene CIS-FACTORIAL PXRE reporter, mRNA; actives raise or lower the signal
Outline: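 Multiplexed cis-reporter assay in transiently transfected human HepG2 cells; 24 h chemical exposure. Reporter transcripts quantified by RT-PCR with fluorescent labeling and capillary electrophoresis.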

[13] = ATG_PPRE_CIS: Attagene CIS-FACTORIAL HepG2 Assay for human Peroxisome Proliferator-activated Response Element (PPRE) (AID 2282958); conditions: HepG2 PPRE cis-element reporter, Attagene transcription factor profiling; actives raise or lower the signal
Outline: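 HepG2 cells are transiently transfected with multiplexed cis-promoter reporter units to report endogenous PPAR activity. After 24 h dosing, reporter mRNA is read by RT-PCR and capillary electrophoresis. Fitting is bidirectional against DMSO.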

[14] = ATG_RORE_CIS: Attagene CIS-FACTORIAL HepG2 Assay for human RAR-related Orphan Receptor Element (RORE) (AID 2282959); conditions: HepG2 Attagene cis-factorial RORE reporter, mRNA; actives raise or lower the signal
Outline: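 HepG2 cells carrying transiently transfected cis-regulated reporter units; RORE-driven reporter mRNA quantified 24 h post-dosing by RT-PCR, 6-FAM primer extension, HpaI digestion and capillary electrophoresis. Bidirectional fit versus DMSO.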

[15] = ATG_Sox_CIS: Attagene CIS-FACTORIAL HepG2 Assay for human SRY-box transcription factor (SOX) (AID 2282960); conditions: HepG2 Attagene cis-factorial SOX reporter, mRNA; actives raise or lower the signal
Outline: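 HepG2 cells transiently transfected with multiple cis-regulated reporter units, then dosed for 24 h. Reporter mRNA quantified by RT-PCR, fluorescent labelling, HpaI digestion and capillary electrophoresis; bidirectional fit versus DMSO.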

[16] = target: Transcription factor Sp1 (Homo sapiens) (UniProt P08047); assay: ATG_Sp1_CIS: Attagene CIS-FACTORIAL HepG2 Assay for human Specificity Protein 1 (Sp1) (AID 2282961); conditions: HepG2 Sp1 cis-reporter transcription, actives raise or lower the signal
Transcription factor Sp1 (Homo sapiens), sequence (P08047 whole entry, looked up): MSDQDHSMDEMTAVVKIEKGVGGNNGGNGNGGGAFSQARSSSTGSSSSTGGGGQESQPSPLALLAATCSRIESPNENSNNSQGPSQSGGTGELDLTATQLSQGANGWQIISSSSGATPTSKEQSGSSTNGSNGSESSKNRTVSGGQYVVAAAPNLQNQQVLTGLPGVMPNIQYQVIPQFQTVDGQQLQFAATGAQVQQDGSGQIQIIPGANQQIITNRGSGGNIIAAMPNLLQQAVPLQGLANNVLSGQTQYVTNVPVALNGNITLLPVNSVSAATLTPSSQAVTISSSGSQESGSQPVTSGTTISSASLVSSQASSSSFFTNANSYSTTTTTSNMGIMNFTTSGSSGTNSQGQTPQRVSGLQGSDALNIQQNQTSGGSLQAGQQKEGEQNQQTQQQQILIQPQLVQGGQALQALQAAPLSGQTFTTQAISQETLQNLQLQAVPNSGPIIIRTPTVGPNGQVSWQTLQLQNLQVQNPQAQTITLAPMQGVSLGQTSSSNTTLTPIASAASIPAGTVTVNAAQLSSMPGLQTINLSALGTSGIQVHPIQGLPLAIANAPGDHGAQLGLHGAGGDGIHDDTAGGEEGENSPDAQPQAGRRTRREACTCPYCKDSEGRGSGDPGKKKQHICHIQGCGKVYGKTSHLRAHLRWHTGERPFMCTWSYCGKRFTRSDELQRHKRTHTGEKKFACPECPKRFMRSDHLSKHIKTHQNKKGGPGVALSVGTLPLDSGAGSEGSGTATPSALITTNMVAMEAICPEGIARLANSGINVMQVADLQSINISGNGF
Outline: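 HepG2 cells transiently transfected with multiplexed cis-regulated reporter constructs, chemical exposure 24 h. Reporter mRNA quantified by RT-PCR with capillary electrophoresis; bidirectional fit relative to DMSO.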

[17] = ATG_SREBP_CIS: Attagene CIS-FACTORIAL HepG2 Assay for human Sterol Regulatory Element Binding (SREBP) (AID 2282962); conditions: HepG2 Attagene cis-factorial SREBP reporter, mRNA; actives raise or lower the signal
Outline: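 Transfected HepG2 (cis-regulated reporter library, endogenous TFs) → compound 24 h → total RNA → oligo(dT) RT → reporter-specific PCR → FAM primer extension, HpaI cut → CE fluorescence. Fit bidirectional vs DMSO.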

[18] = target: Signal transducer and activator of transcription 3 (Homo sapiens) (UniProt P40763); assay: ATG_STAT3_CIS: Attagene CIS-FACTORIAL HepG2 Assay for human Signal Transducer and Activator of Transcription 3 (STAT3) (AID 2282963); conditions: HepG2, Attagene cis-factorial STAT3 reporter transcription; actives raise or lower the signal
Signal transducer and activator of transcription 3 (Homo sapiens), sequence (P40763 whole entry, looked up): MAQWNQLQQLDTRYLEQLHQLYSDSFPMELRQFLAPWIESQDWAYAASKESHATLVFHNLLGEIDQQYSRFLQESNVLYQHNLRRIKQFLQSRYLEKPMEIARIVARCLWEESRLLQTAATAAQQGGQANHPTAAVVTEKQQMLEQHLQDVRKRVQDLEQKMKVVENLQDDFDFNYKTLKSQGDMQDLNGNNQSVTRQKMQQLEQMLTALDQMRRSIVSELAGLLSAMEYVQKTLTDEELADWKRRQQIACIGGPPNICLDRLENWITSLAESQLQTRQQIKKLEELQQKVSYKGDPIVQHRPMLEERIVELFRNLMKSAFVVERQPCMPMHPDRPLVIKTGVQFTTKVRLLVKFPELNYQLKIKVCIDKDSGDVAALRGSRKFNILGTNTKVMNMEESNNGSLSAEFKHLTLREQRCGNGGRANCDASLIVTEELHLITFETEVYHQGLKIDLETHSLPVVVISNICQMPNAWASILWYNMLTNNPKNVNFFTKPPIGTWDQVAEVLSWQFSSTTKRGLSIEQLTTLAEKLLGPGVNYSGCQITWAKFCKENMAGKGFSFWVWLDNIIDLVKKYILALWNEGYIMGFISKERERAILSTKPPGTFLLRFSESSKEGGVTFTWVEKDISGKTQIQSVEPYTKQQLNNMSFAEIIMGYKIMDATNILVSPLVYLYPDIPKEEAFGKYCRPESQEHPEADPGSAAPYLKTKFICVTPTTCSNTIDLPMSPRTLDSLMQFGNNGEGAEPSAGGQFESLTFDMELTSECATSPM
Outline: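 Endogenous STAT3-responsive cis-element activity was read in transiently transfected HepG2 cells after 24 h treatment. Reporter transcripts were quantified via RT-PCR and capillary electrophoresis, with DMSO as negative control and bidirectional curve fitting.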

[19] = ATG_TA_CIS: Attagene CIS-FACTORIAL HepG2 Assay for human TA Basal Promoter (AID 2282964); conditions: HepG2 Attagene CIS-factorial TA basal promoter reporter; actives raise or lower the signal
Outline: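 Steps: transfect HepG2 with MRTUs; dose 24 h; isolate RNA, DNase-treat, reverse-transcribe; PCR and FAM-label reporter cDNA; digest with HpaI 2h at 37 C; run capillary electrophoresis. Activity fitted both directions against DMSO.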

[20] = ATG_TCF_b_cat_CIS: Attagene CIS-FACTORIAL HepG2 Assay for human T-Cell-Factor with beta-catenin (TCF/b-cat) (AID 2282965); conditions: HepG2 TCF/beta-catenin cis-reporter transcription, actives raise or lower the signal
Outline: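 Measured: reporter mRNA in HepG2 transiently transfected with cis-promoter reporter units, 24 h after chemical addition. Fitting was bidirectional, DMSO as negative control.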

Measured: AC50

Oc1ccc(I)cc1
not listed: [20]
inactive: all other assays above

CCOC(=O)c1ccccc1N
active: [12] 39.6 µM
inactive: all other assays above

C/C(=N\NC(=O)Nc1cc(F)cc(F)c1)c1ncccc1C(=O)O
active: [12] 172 µM
inactive: [1] | [2] | [3] | [4] | [5] | [6] | [7] | [8] | [9] | [10] | [11] | [12] | [14] | [15] | [16] | [17] | [18] | [19] | [20]

O=C(O)C=CC(F)(C(F)(F)F)C(F)(F)F
not listed: [17] | [20]
inactive: all other assays above

CCCCC(CC)COC(=O)c1c(Br)c(Br)c(Br)c(Br)c1C(=O)OCC(CC)CCCC (stereo not drawn)
active: [12] 19.9 µM
not listed: [13] | [19] | [20]
inactive: all other assays above

O=P(OCC(Br)CBr)(OCC(Br)CBr)OCC(Br)CBr (stereo not drawn)
active: [3] 10.3 µM | [6] 16.3 µM | [9] 24.9 µM | [11] 19.6 µM | [12] 0.0674 µM | [17] 22.9 µM | [19] 11.8 µM
not listed: [14] | [20]
inactive: all other assays above

CC(=O)CCc1ccc2c(c1)OCO2
active: [12] 27.9 µM
not listed: [19]
inactive: all other assays above

CC1(C)CN=C(NN=C(/C=C/c2ccc(C(F)(F)F)cc2)/C=C/c2ccc(C(F)(F)F)cc2)NC1
active: [1] 6.99 µM | [3] 18.4 µM | [4] 17.4 µM | [7] 17.3 µM | [8] 18 µM | [9] 6.34 µM | [12] 4.77 µM | [13] 3.92 µM | [15] 15.4 µM | [16] 16.6 µM | [18] 20.2 µM
inactive: [2] | [5] | [6] | [10] | [11] | [14]

CCCCOCC1CO1 (stereo not drawn)
not listed: [17] | [20]
inactive: all other assays above

CCOP(=S)(OCC)SCS(=O)(=O)CC
active: [12] 11.3 µM
not listed: [14]
inactive: all other assays above

ClC1=C(Cl)C2(Cl)C3C(Cl)C(Cl)CC3C1(Cl)C2(Cl)Cl (stereo not drawn)
active: [1] 17.1 µM | [8] 50 µM | [9] 41.2 µM | [12] 2.38 µM | [19] 39.1 µM
not listed: [20]
inactive: all other assays above

FC(F)(F)C(F)(C(F)(F)F)C(F)(F)C(F)(F)CC1CO1 (stereo not drawn)
not listed: [4] | [13] | [19] | [20]
inactive: all other assays above

O=S1(=O)OCC2C(CO1)C1(Cl)C(Cl)=C(Cl)C2(Cl)C1(Cl)Cl (stereo not drawn)
active: [3] 100 µM | [8] 142 µM | [9] 163 µM | [11] 100 µM | [12] 1.58 µM | [16] 172 µM | [20] 11.6 µM
not listed: [13] | [17] | [19]
inactive: all other assays above

CC(Cl)CN(C)C (stereo not drawn)
not listed: [13] | [19]
inactive: all other assays above

CCCCN(CC)C(=O)SCCC
active: [12] 25.9 µM
not listed: [4] | [17]
inactive: all other assays above

Reference: PubChem BioAssay (EPA / NIEHS)
